Test results as given in PubChem BioAssay (Tox21).
Inconclusive results are not listed. Active and inactive are the calls of the source. Unless noted, calls come from the whole dose curve; as a rule, active = well fitted curve in the direction sought with a large enough effect in the repeat runs; inconclusive = weak or mixed curves; inactive = no such curve, though single readings can be large; an effect the other way counts as inactive or inconclusive.

Key:
[1] = qHTS assay for small molecule agonists of the p53 signaling pathway (AID 651631; calls by dose curve; note: nearly all actives have a fitted effect of over 15% in size)
How it was run: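 Beta-lactamase reporter activity under p53 response elements was quantified in HCT-116 cells by FRET fluorescence, following 16 h incubation with test compounds at 37 °C and 2 h substrate development at room temperature.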

[2] = qHTS assay for small molecules that induce genotoxicity in human embryonic kidney cells expressing luciferase-tagged ATAD5 (AID 651632); note: nearly all actives have a fitted effect of over 15% in size
How it was run: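 Test compounds were delivered by pin tool onto HEK293T reporter cells (2,000/well) expressing ATAD5 fused to luciferase. After 16 hr at 37C, 5% CO2, Amplite was added for 30 min at room temperature and luminescence was measured.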

[3] = qHTS assay for small molecule agonists of the p53 signaling pathway - cell viability (AID 651633; calls by dose curve;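 note: p53RE-bla HCT reporter cells with a stable beta-lactamase p53 reporter; series mostly up to about 83 µM; nearly all actives have a fitted effect of over 30% in size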)
How it was run: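 p53RE-bla cells were treated with compound for 16 hours at 37 C. Cytotoxicity was then measured as CellTiter-Glo luminescence after 30 min at room temperature.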

[4] = qHTS assay for small molecules that induce genotoxicity in human embryonic kidney cells expressing luciferase-tagged ATAD5 - cell viability (AID 651634; calls by dose curve; note: nearly all actives have a fitted effect of over 25% in size)
How it was run: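 Quantitative high-throughput format. HEK293T cells expressing ATAD5 fused to luciferase were plated at 2,000 cells/well and treated 15.5 hr with compound versus DMSO. Viability was determined by fluorescent live-cell protease substrate, 30 min at 37C.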

[5] = qHTS assay for small molecule disruptors of the mitochondrial membrane potential - cell viability (AID 720634; calls by dose curve;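 note: human HepG2 liver cancer cells; series mostly up to about 83 µM; nearly all actives have a fitted effect of over 20% in size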)
How it was run: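 Same-well counter-screen: following the MMP dye addition, CellTiter-Glo was added to 1 hr compound-treated HepG2 cells and luminescence read after 30 min at room temperature.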

[6] = qHTS assay for small molecule disruptors of the mitochondrial membrane potential (AID 720635)
How it was run: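 HepG2 cells exposed to compound 1 hr at 37C, then Mito-MPS dye 30 min. Ratio read of aggregate (540/590 nm) versus monomer (490/535 nm) fluorescence.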

[7] = qHTS assay to test for compound auto fluorescence at 590 nm (red) in HepG2 cells (AID 720674)
How it was run: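 Seeding: 2,000 HepG2 cells/well, MEM/10% FBS, overnight 37 C. Dosing: compound vs DMSO. Incubation: 1 hr, 37 C, 5% CO2. Read: fluorescence 540 ex/590 em, Rose Bengal sodium as red reference.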

[8] = qHTS assay to test for compound auto fluorescence at 535 nm (green) in HepG2 cells (AID 720675)
[9] = qHTS assay to test for compound auto fluorescence at 460 nm (blue) in HEK293 cells (AID 720678)
How it was run: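 Triamterene serves as the blue fluorophore standard. Compound signal at 405/460 nm is read in HEK293 wells (2,000 cells, 10% dialyzed FBS) after overnight treatment at 37C.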

[10] = qHTS assay to test for compound auto fluorescence at 590 nm (red) in HEK293 cells (AID 720679)
How it was run: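 We plated HEK293 cells in 10% dialyzed FBS medium, let them adhere for 4-5 hr, then added 23 nL compound. Overnight at 37C and 5% CO2 preceded fluorescence measurement at 540/590nm.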

[11] = qHTS assay to test for compound auto fluorescence at 535 nm (green) in HEK293 cells (AID 720680)
[12] = qHTS assay to test for compound auto fluorescence at 460 nm (blue) in HEK293 cell free culture (AID 720681)
How it was run: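 Compounds were added to cell-free DMEM with 10% FBS and fluorescence read directly. The blue channel used 405 nm excitation and 460 nm emission, with triamterene as the reference fluorophore.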

[13] = qHTS assay to test for compound auto fluorescence at 535 nm (green) in HEK293 cell free culture (AID 720682)
How it was run: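 Each library compound, or DMSO control, is added by pintool to medium alone, comprising DMEM and 10% FBS. Emission at 535 nm following 485 nm excitation is quantified against fluorescein.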

[14] = qHTS assay to test for compound auto fluorescence at 590 nm (red) in HEK293 cell free culture (AID 720683)
How it was run: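 Cell-free wells of DMEM with 10% FBS received compound, and intrinsic fluorescence was read at excitation/emission 540/590 nm. Values expressed as equivalence to Rose Bengal sodium.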

[15] = qHTS assay to test for compound auto fluorescence at 590 nm (red) in HepG2 cell free culture (AID 720684)
How it was run: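 Auto fluorescence equivalency versus Rose Bengal sodium, red channel Ex/Em 540/590 nm; compounds in cell-free MEM/10% FBS; DMSO vehicle control.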

[16] = qHTS assay to test for compound auto fluorescence at 460 nm (blue) in HepG2 cell free culture (AID 720685)
How it was run: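 Cell-free plates of MEM plus 10% FBS received 23 nL compound or DMSO vehicle; blue-channel (405/460 nm) intensity scored against triamterene as reference fluorophore.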

[17] = qHTS assay to test for compound auto fluorescence at 535 nm (green) in HepG2 cell free culture (AID 720686)
[18] = qHTS assay to test for compound auto fluorescence at 460 nm (blue) in HepG2 cells (AID 720687)
How it was run: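 HepG2 cells in MEM with 10% FBS, attached overnight at 37 C, were exposed to compound or DMSO for 1 hr at 37 C, 5% CO2. Blue fluorescence was read at 405/460 nm, with triamterene as reference fluorophore.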

[19] = biological target: Glucocorticoid receptor (Homo sapiens) (UniProt P04150); test: qHTS assay to identify small molecule agonists of the glucocorticoid receptor (GR) signaling pathway (AID 720691; active = well fitted activation curve with a large enough effect in the signal ratio in the repeat runs, not every such curve was filed as active; the % refers to the signal ratio)
Glucocorticoid receptor (Homo sapiens), sequence (P04150 whole entry, looked up): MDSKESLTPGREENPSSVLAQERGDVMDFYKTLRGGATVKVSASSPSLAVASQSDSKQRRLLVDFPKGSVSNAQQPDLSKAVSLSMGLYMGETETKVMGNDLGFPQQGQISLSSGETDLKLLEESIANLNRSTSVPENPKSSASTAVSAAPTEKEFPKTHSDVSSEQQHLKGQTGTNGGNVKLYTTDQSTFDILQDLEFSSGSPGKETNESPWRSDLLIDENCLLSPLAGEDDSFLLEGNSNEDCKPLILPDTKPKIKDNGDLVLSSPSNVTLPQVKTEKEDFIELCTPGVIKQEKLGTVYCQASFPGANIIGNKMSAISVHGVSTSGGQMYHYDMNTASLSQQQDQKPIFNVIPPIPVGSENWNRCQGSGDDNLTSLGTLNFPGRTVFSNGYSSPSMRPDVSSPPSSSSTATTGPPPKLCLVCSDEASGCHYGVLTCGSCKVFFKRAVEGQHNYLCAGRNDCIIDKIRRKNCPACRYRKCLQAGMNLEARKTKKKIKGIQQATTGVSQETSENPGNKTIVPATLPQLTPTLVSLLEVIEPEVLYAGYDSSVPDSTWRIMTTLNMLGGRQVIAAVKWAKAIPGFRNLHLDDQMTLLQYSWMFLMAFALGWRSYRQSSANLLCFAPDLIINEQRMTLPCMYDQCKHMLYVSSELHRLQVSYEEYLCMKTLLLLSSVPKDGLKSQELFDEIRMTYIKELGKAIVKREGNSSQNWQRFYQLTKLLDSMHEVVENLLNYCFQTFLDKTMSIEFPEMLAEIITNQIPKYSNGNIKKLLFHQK
How it was run: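 A HeLa cervical cancer line expressing GR and a glucocorticoid response element-driven beta-lactamase gene is treated with compounds for 18 h; LiveBLAzer B/G FRET substrate is then applied and fluorescence read.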

[20] = biological target: Glucocorticoid receptor (Homo sapiens) (UniProt P04150); test: qHTS assay to identify small molecule antagonists of the glucocorticoid receptor (GR) signaling pathway (AID 720692; active = well fitted inhibition curve with a large enough effect in the signal ratio in the repeat runs, not every such curve was filed as active; the % refers to the signal ratio)
How it was run: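 GRE-bla HeLa line, dex-stimulated (5 nM final). Compound exposure 18 h, 37 C. Beta-lactamase FRET read after 2 h RT substrate.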

Measured: Potency

N[C@H]1C(O)O[C@H](CO)[C@@H](O)[C@@H]1O (stereo partly drawn)
not listed: [19] | [20]
inactive: all other assays above

NCC1CCC(C(=O)Oc2ccc(CCC(=O)O)cc2)CC1 (stereo not drawn)
not listed: [19] | [20]
inactive: all other assays above

O=C(O)Cc1ccccc1Oc1ccc(Cl)cc1Cl
not listed: [20]
inactive: all other assays above

CN1CCN(C(=O)C2CCCCC2)CC1
inactive: all assays above

COc1cc(C(=O)NC2CCCNC2)cc(OC)c1OC (stereo not drawn)
inactive: all assays above

CCOC(=O)CC
not listed: [19] | [20]
inactive: all other assays above

C=COCCCCO
inactive: all assays above
